Experimental data as given in PubChem BioAssay (Tox21).
“And” between values parts separate entries of the source, which are not always exact repeats. Equal entries are not always repeated. Some compounds were tested as several samples or in several runs, with calls that do not always agree. The source made the active and inactive calls. Unless noted, the call rests on the fitted dose curve; in most records, active means well fitted curve in the direction sought with a large enough effect in the repeat runs; inconclusive means weak or mixed curves; inactive means no such curve, though single readings can be large; an effect the other way counts as inactive or inconclusive.

Key:
[1] = qHTS assay to identify small molecule antagonists of the thyroid receptor (TR) signaling pathway - cell viability counter screen (AID 743064); further: potency means the concentration at half of the fitted maximal effect; nearly all actives have a fitted effect of over 50% in size
How it was run: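 CellTiter-Fluor readout, 30 min at 37 °C/5% CO2, following 23.5 h incubation of GH3.TRE-Luc cells with test compound and 1 nM T3 (final).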

[2] = qHTS assay to identify small molecule antagonists of the thyroid receptor (TR) signaling pathway (AID 743065); further: potency means the concentration at half of the fitted maximal effect; nearly all actives have a fitted effect of over 55% in size
How it was run: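 Antagonism measured as loss of luciferase signal in GH3 cells stably carrying a TRE-luciferase reporter, co-treated with compound and T3 (1 nM final) for 23.5 h at 37 C. Viability was read in the same well by CellTiter-Fluor.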

[3] = qHTS assay to identify small molecule antagonists of the estrogen receptor alpha (ER-alpha) signaling pathway - cell viability counter screen (AID 743074; calls by dose curve;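 further: HEK293 cells carrying ER-alpha-UAS-bla reporter stimulated with 17beta-estradiol; nearly all actives have a fitted effect of over 45% in size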; further: potency means the concentration at half of the fitted maximal effect)
[4] = qHTS assay to identify small molecule antagonists of the estrogen receptor alpha (ER-alpha) signaling pathway using the BG1 cell line (AID 743080; calls by dose curve;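 further: BG1 cells stimulated with 17beta-estradiol alongside compound; nearly all actives have a fitted effect of over 25% in size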; further: potency means the concentration at half of the fitted maximal effect)
How it was run: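 After 5 days in phenol-red-free 10% charcoal-stripped FBS medium, BG1-Luc-4E2 cells were seeded, left 24 h at 37 C, co-treated with compounds and 17beta-estradiol for 21.5 h, then assayed for viability and luciferase.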

Aromatase (Homo sapiens) = Aromatase (Homo sapiens) (UniProt P11511); test: qHTS assay to identify aromatase inhibitors (AID 743083); further: nearly all actives have a fitted effect of over 55% in size; further: potency means the concentration at half of the fitted maximal effect
Sequence of Aromatase (Homo sapiens) (P11511 whole entry, looked up): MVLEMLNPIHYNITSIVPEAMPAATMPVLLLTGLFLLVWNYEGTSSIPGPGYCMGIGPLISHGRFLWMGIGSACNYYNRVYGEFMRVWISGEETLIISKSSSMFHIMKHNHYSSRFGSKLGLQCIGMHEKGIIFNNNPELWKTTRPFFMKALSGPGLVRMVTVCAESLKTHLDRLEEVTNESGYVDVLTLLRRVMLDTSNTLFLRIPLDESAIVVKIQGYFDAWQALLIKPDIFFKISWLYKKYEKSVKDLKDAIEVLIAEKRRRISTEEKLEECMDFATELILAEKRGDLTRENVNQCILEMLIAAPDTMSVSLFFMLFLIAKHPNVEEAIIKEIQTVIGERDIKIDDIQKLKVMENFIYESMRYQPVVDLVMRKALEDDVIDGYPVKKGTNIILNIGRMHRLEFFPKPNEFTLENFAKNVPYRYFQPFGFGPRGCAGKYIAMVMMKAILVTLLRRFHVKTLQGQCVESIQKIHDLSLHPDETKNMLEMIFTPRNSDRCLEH

[5] = qHTS assay to identify small molecule antagonists of the estrogen receptor alpha (ER-alpha) signaling pathway using the BG1 cell line - cell viability counter screen (AID 743081);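 further: compound given together with 17beta-estradiol as the ER stimulus; nearly all actives have a fitted effect of over 45% in size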; further: potency means the concentration at half of the fitted maximal effect
[6] = target: Estrogen receptor (Homo sapiens) (UniProt P03372); test: qHTS assay to identify small molecule agonists of the estrogen receptor alpha (ER-alpha) signaling pathway (AID 743075; calls by dose curve;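 further: HEK293 GripTite cells with ER-alpha and UAS-driven beta-lactamase reporter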; further: potency means the concentration at half of the fitted maximal effect; on activation: on the % scale 0 is the no-effect control and ±100 the full control effect); conditions: HEK293 ER-alpha-UAS-bla, beta-lactamase FRET ratio, 18 h; activation: at 70.1 µM (top of the series)
Sequence of Estrogen receptor (Homo sapiens) (P03372 whole entry, looked up): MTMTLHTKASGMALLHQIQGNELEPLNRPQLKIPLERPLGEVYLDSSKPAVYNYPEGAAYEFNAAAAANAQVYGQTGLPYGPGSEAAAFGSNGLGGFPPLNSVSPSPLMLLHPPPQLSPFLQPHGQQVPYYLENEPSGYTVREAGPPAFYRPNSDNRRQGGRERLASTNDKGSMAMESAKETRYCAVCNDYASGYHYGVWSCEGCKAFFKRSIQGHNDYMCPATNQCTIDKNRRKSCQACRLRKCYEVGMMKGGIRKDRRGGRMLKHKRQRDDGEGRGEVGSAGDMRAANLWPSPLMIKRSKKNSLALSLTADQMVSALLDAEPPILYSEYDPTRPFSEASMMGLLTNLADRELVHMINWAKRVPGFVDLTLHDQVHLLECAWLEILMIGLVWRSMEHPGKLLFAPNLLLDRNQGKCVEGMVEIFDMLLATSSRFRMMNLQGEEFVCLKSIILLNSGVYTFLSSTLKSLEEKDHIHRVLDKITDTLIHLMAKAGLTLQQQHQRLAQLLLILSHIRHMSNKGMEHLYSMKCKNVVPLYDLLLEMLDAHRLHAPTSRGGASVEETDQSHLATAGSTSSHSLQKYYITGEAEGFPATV

[7] = target: Estrogen receptor (Homo sapiens) (UniProt P03372); test: qHTS assay to identify small molecule agonists of the estrogen receptor alpha (ER-alpha) signaling pathway using the BG1 cell line (AID 743079); conditions: BG1Luc4E2 cells, ERE-luciferase agonist, 22 h; further: nearly all actives have a fitted effect of over 20% in size; further: potency means the concentration at half of the fitted maximal effect; on activation: on the % scale 0 is the no-effect control and ±100 the full control effect
[8] = test system: thyroid hormone receptor (rat, GH3 cells); test: qHTS assay to identify small molecule agonists of the thyroid receptor (TR) signaling pathway (AID 743066; calls by dose curve; further: on the % scale 0 is the no-effect control and ±100 the full control effect)

CCC1=C[C@@H]2CN(C1)Cc1c([nH]c3ccccc13)[C@@](C(=O)OC)(c1cc3c(cc1OC)N(C)[C@H]1[C@@](O)(C(=O)OC)[C@H](OC(C)=O)[C@]4(CC)C=CCN5CC[C@]31[C@@H]54)C2
active: Potency [1] 4.73 µM | Potency [2] 1.88 µM
inactive: Potency [3] | Potency [4] | Potency (Aromatase (Homo sapiens))

CCOC(=O)O[C@H](C)OC(=O)c1ccc2c(c1)cc(C(=O)NC1CCN(C(C)C)CC1)n2Cc1cc(-c2ccc(Cl)s2)on1
inactive: Potency [5]
active: Potency [1] 5.09 µM | Potency [2] 4.54 µM | Potency [3] 45.8 µM | Potency (Aromatase (Homo sapiens)) 14.3 µM

CCN1/C(=C/C=C/c2sc3ccccc3[n+]2CC)Sc2ccccc21
active: Potency [1] 1.68 µM | Potency [2] 0.841 µM | Potency [3] 10.7 µM | Potency [4] 2.98 µM | Potency [5] 9.44 µM | Potency (Aromatase (Homo sapiens)) 1.5 µM

CCCCCCCCCCCC(=O)NCCCN(C)C
active: Potency [1] 17.2 µM | Potency [2] 17.2 µM | Potency [3] 49 µM | Potency [5] 61.1 µM | Potency (Aromatase (Homo sapiens)) 43.3 µM

C[C@@H](NCCCc1cccc(C(F)(F)F)c1)c1cccc2ccccc12
active: Potency [1] 7.5 µM | Potency [2] 8.41 µM | Potency [3] 23.9 µM | Potency (Aromatase (Homo sapiens)) 13.3 µM

Fc1ccc([C@@H]2CCNC[C@H]2COc2ccc3c(c2)OCO3)cc1
inactive: Potency [6] | Potency [4]
active: Potency [1] 11.9 µM | Potency [2] 10.6 µM

CSc1ccc2c(c1)C(N1CCN(C)CC1)Cc1ccccc1S2 (stereo not drawn)
active: Potency [1] 7.5 µM | Potency [2] 8.41 µM
inactive: Potency [6] | activation ([7]; at 70.3 µM (top of the series)) -16.2% | Potency [4] | Potency [5]

CCCCC(CC)CN=C(N)NC(N)=NCCCCCCN=C(N)NC(N)=NCC(CC)CCCC (stereo not drawn)
active: Potency [1] 7.5 µM | Potency [2] 6.68 µM | Potency [3] 10.7 µM | Potency (Aromatase (Homo sapiens)) 18.8 µM

C[n+]1cc2c3c(ccc2c2ccc4cc5c(cc4c21)OCO5)OCO3
active: Potency [1] 2.98 µM | Potency [2] 2.66 µM | Potency [3] 10.7 µM | Potency [6] 15.1 µM [inconclusive] | Potency (Aromatase (Homo sapiens)) 11.9 µM

COc1cccc2c1C(=O)c1c(O)c3c(c(O)c1C2=O)C[C@@](O)(C(=O)CO)C[C@@H]3O[C@H]1C[C@H](N)[C@H](O[C@@H]2CCCCO2)[C@H](C)O1
inactive: Potency [3] | Potency (Aromatase (Homo sapiens))
active: Potency [1] 1.68 µM | Potency [2] 0.841 µM | Potency [6] 4.25 µM [activator] | Potency [5] 9.44 µM

OC1(c2ccc(Cl)c(C(F)(F)F)c2)CCN(CCCC(c2ccc(F)cc2)c2ccc(F)cc2)CC1
active: Potency [1] 5.96 µM | Potency [2] 5.96 µM | Potency [3] 26.8 µM | Potency (Aromatase (Homo sapiens)) 7.5 µM
inactive: Potency [5]

CCCCCCCCNC(C)C(O)c1ccc(SC(C)C)cc1 (stereo not drawn)
active: Potency [1] 5.31 µM | Potency [2] 5.96 µM | Potency [3] 9.52 µM | Potency (Aromatase (Homo sapiens)) 29.8 µM

[Cl][Bi]([Cl])([c]1ccccc1)([c]1ccccc1)[c]1ccccc1
active: Potency [1] 1.71 µM | Potency [2] 0.682 µM | Potency [3] 48.7 µM | Potency [6] 6.13 µM [inconclusive] | Potency [5] 60.8 µM | Potency (Aromatase (Homo sapiens)) 6.82 µM

NC(=O)N1C(=O)C(C(=O)c2cc(Cl)cs2)c2cc(F)c(Cl)cc21 (stereo not drawn)
inactive: Potency [6] | Potency [4]
active: Potency [1] 61.1 µM | Potency [2] 61.1 µM | Potency [3] 49 µM | Potency [5] 8.63 µM

CC(C)n1nc(-c2cc3cc(O)ccc3[nH]2)c2c(N)ncnc21
active: Potency [1] 0.106 µM | Potency [2] 0.0944 µM | Potency (Aromatase (Homo sapiens)) 0.335 µM
inactive: Potency [6]

CNCc1cc(F)ccc1Oc1ccc(Cl)c(Cl)c1
active: Potency [1] 30.6 µM | Potency [2] 30.6 µM
inactive: Potency [3] | Potency [6] | Potency [5]

[O-][n+]1ccccc1SSc1cccc[n+]1[O-]
active: Potency [1] 0.266 µM | Potency [2] 0.211 µM | Potency (Aromatase (Homo sapiens)) 0.15 µM
inactive: Potency [6] | Potency [5]

CC[C@H]1O[C@]2(CC[C@@H]1C)C[C@@H]1C[C@@H](C/C=C(\C)C[C@@H](C)/C=C/C=C3\CO[C@@H]4[C@H](O)C(C)=C[C@@H](C(=O)O1)[C@]34O)O2
active: Potency [1] 6.06 µM | Potency [2] 5.4 µM | Potency [3] 43.3 µM | Potency [5] 60.6 µM | Potency (Aromatase (Homo sapiens)) 30.4 µM

CC(C)c1ccc2c(c1)CC[C@H]1[C@](C)(CN)CCC[C@]21C
active: Potency [1] 10.9 µM | Potency [2] 12.2 µM | Potency [3] 49 µM | Potency (Aromatase (Homo sapiens)) 19.3 µM

CC(C)(C)CC(C)(C)c1ccc(OCCOCC[N+](C)(C)Cc2ccccc2)cc1
inactive and 61.1 µM (active): Potency [5]
inactive: Potency [6]
active: Potency [1] 16.8 µM and 13.7 µM | Potency [2] 16.8 µM and 13.7 µM | Potency [3] 19 µM and 19.5 µM | Potency (Aromatase (Homo sapiens)) 23.7 µM and 12.2 µM

O=C(Nc1cccc(C(F)(F)F)c1)c1cc(Br)cc(Br)c1O
inactive: Potency [6]
active: Potency [1] 5.96 µM and 2.43 µM | Potency [2] 2.98 µM and 1.09 µM | Potency [3] 1.34 µM and 977 nM | Potency (Aromatase (Homo sapiens)) 11.9 µM and 4.86 µM

CCCN(CCC)c1c([N+](=O)[O-])cc(C(F)(F)F)c(N)c1[N+](=O)[O-]
active: Potency [1] 13.6 µM | Potency [2] 13.6 µM | Potency (Aromatase (Homo sapiens)) 15.3 µM

Oc1cccc(-c2c3nc(c(-c4cccc(O)c4)c4ccc([nH]4)c(-c4cccc(O)c4)c4nc(c(-c5cccc(O)c5)c5ccc2[nH]5)CC4)C=C3)c1
inactive: Potency [6] | Potency [4]
inactive and 26.6 µM (active): Potency (Aromatase (Homo sapiens))
active: Potency [1] 11.9 µM and 10.6 µM | Potency [2] 8.41 µM and 7.5 µM | Potency [5] 9.44 µM and 11.9 µM

COc1ccc(CN2CCN(C(c3ccc(F)cc3)c3ccc(F)cc3)CC2)c(OC)c1OC
inactive: Potency (Aromatase (Homo sapiens))
active: Potency [1] 11.9 µM | Potency [2] 13.3 µM | Potency [3] 26.8 µM

On1ccccc1=S
inactive: Potency [5]
active: Potency [1] 1.52 µM | Potency [2] 0.855 µM | Potency (Aromatase (Homo sapiens)) 0.382 µM

Oc1cc2ccccc2c2ccccc12
active: Potency [1] 10.9 µM | Potency [2] 10.9 µM | Potency [3] 11 µM | Potency [6] 24.5 µM [fluorescent] | Potency (Aromatase (Homo sapiens)) 6.86 µM

Oc1c(Cl)cc(Cl)c2cccnc12
active: Potency [1] 9.44 µM | Potency [2] 6.68 µM | Potency [4] 21.1 µM | Potency (Aromatase (Homo sapiens)) 11.9 µM
inactive: Potency [5]

c1cc(C(c2ccc(OCC3CO3)cc2)c2ccc(OCC3CO3)cc2)ccc1OCC1CO1 (stereo not drawn)
active: Potency [1] 17.2 µM | Potency [2] 12.2 µM | Potency (Aromatase (Homo sapiens)) 68.6 µM
inactive: Potency [3] | Potency [6] | Potency [4] | Potency [5]

CC1(C)CCC(C)(C)c2cc(C(=O)Nc3ccc(C(=O)O)cc3)ccc21
active: Potency [1] 68.6 µM | Potency [2] 48.6 µM | Potency [4] 0.0043 µM
inactive: Potency [3] | Potency [6] | Potency [5] | Potency (Aromatase (Homo sapiens))

Cc1ccc(O)c2ncccc12
active: Potency [1] 6.68 µM | Potency [2] 6.68 µM | Potency (Aromatase (Homo sapiens)) 13.3 µM
inactive: Potency [3] | Potency [6] | Potency [4]

O=C(Nc1cccc(Cl)c1)OCC#CCCl
inactive: Potency [6]
active: Potency [1] 24.3 µM | Potency [2] 17.2 µM | Potency (Aromatase (Homo sapiens)) 21.7 µM

CC(C)(C)NC(=O)[C@@H]1C[C@@H]2CCCC[C@@H]2CN1C[C@@H](O)[C@H](Cc1ccccc1)NC(=O)[C@H](CC(N)=O)NC(=O)c1ccc2ccccc2n1
inactive: Potency [6]
active: Potency [1] 13.3 µM and 24.7 µM | Potency [2] 21.1 µM and 31 µM | Potency [5] 23.7 µM and 49.2 µM | Potency (Aromatase (Homo sapiens)) 29.8 µM and 31 µM

CN(C)C(=O)C1(N2CCCCC2)CCN(CC[C@@]2(c3ccc(Cl)c(Cl)c3)CN(C(=O)c3ccccc3)CCO2)CC1
active: Potency [1] 5.09 µM | Potency [2] 4.54 µM | Potency [3] 51.3 µM | Potency [5] 64.1 µM | Potency (Aromatase (Homo sapiens)) 40.4 µM

CCCCCCCCCCCCc1ccc(O)cc1
active: Potency [1] 13.7 µM | Potency [2] 13.7 µM | Potency [3] 49 µM | Potency [6] 3.09 µM [inconclusive] | Potency [7] 0.969 µM | Potency (Aromatase (Homo sapiens)) 48.6 µM

CC1=C(C(=O)OC(C)C)C(c2cccc([N+](=O)[O-])c2)C(C(=O)OC2CN(C(c3ccccc3)c3ccccc3)C2)=C(N)N1 (stereo not drawn)
active: Potency [1] 2.98 µM | Potency [2] 2.98 µM | Potency [3] 23.9 µM | Potency (Aromatase (Homo sapiens)) 29.8 µM

Cc1cc(CCN2CCN(c3nsc4ccccc34)CC2)cc2c1NC(=O)CC2(C)C
inactive: Potency [6]
active: Potency [1] 43.3 µM | Potency [2] 27.3 µM | Potency [3] 27.5 µM | Potency [5] 54.5 µM | Potency (Aromatase (Homo sapiens)) 24.3 µM

CC(C)(C)c1ccc(C(=O)CCCN2CCC(OC(c3ccccc3)c3ccccc3)CC2)cc1
inactive: Potency (Aromatase (Homo sapiens))
active: Potency [1] 11.9 µM | Potency [2] 13.3 µM | Potency [3] 23.9 µM

C=C(C)C(=O)OCC[N+](C)(C)C
inactive: Potency [8] | Potency [3] | Potency [5] | Potency (Aromatase (Homo sapiens))
active: Potency [1] 60.9 µM

Cc1nc(-c2ccc3c(c2)CCN(CCC2CCC(NC(=O)/C=C/c4ccc(F)cc4)CC2)CC3)no1 (stereo not drawn)
active: Potency [1] 10.9 µM | Potency [6] 9.79 µM [inconclusive]
inactive: Potency [8] | Potency [3] | Potency [4] | Potency [5] | Potency (Aromatase (Homo sapiens))

C=CC(=O)OCC(CO)(COCC(COC(=O)C=C)(COC(=O)C=C)COC(=O)C=C)COC(=O)C=C
active: Potency [1] 1.52 µM | Potency [3] 21.6 µM | Potency [6] 10.8 µM [inconclusive] | Potency [5] 13.5 µM | Potency (Aromatase (Homo sapiens)) 2.4 µM
